Counter-ions that a name gives are not always drawn.
Tests used:
Settings in all cases: incubation time: 27 h, anaerobic, 37 °C;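 for the amine columns active = adjusted P below 0.05 in both replicates with a change the same way and a mean fold change under 0.8 or over 1.25; inactive = the rest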
[1] = test system: Clostridium sporogenes DSM 1664; assay: growth (OD595) fold change vs plate DMSO controls (fold change (ratio)); higher = more growth
Summary of the method: (§1)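 Growth is the fold change relative to the median of plate DMSO controls. Readings came from anaerobic mGAM cultures in 96-well plates grown for 27 h at 37 °C and read at 595 nm. They were blank-subtracted, corrected for compound background with 20 µM compound solutions in water, and converted to OD with a calibration factor of 5. Values are means of 2 biological replicates, and fold changes above 1.5 were set to NA.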

Escherichia coli IAI1 [2] = assay: as above
Summary of the method: as §1

[3] = test system: Klebsiella aerogenes DSM 30053; assay: as above
Summary of the method: as §1

[4] = test system: Ruminococcus gnavus DSM 108212; assay: as above
Summary of the method: as §1

[5] = test system: Klebsiella aerogenes DSM 30053; assay: fold change of Histamine concentration vs plate DMSO controls (fold change (ratio)); higher = more amine produced, active = hit call of the paper (significant change in both replicates, either direction)
Summary of the method: (§2)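 Each value is the fold change relative to DMSO-only wells on the same plate. Four gut bacterial strains were grown anaerobically in mGAM at 37 °C for 27 h in 80 µL wells, starting at OD 0.1 before a 1:1 dilution, with compounds at 20 µM final (sweeteners 50 µM). Whole cultures were extracted with cold acetonitrile/methanol containing 0.1% formic acid, centrifuged, and amines were quantified by LC–triple-quadrupole MS (dynamic MRM) against external calibration curves with within-batch drift correction. Values are means of 2 biological replicates.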

[6] = test system: Clostridium sporogenes DSM 1664; assay: fold change of Tryptamine concentration vs plate DMSO controls (fold change (ratio)); higher = more amine produced, active = hit call of the paper (significant change in both replicates, either direction)
Summary of the method: as §2

[7] = test system: Ruminococcus gnavus DSM 108212; assay: as above
Summary of the method: as §2

Escherichia coli IAI1 [8] = assay: fold change of Putrescine concentration vs plate DMSO controls (fold change (ratio)); higher = more amine produced, active = hit call of the paper (significant change in both replicates, either direction)
Summary of the method: as §2

[9] = test system: Klebsiella aerogenes DSM 30053; assay: as above
Summary of the method: as §2

Escherichia coli IAI1 [10] = assay: fold change of Cadaverine concentration vs plate DMSO controls (fold change (ratio)); higher = more amine produced, active = hit call of the paper (significant change in both replicates, either direction)
Summary of the method: as §2

[11] = test system: Klebsiella aerogenes DSM 30053; assay: as above
Summary of the method: as §2

[12] = test system: Ruminococcus gnavus DSM 108212; assay: fold change of 2-Phenylethylamine concentration vs plate DMSO controls (fold change (ratio)); higher = more amine produced, active = hit call of the paper (significant change in both replicates, either direction)
Summary of the method: as §2

| SMILES | growth [1] | growth (Escherichia coli IAI1 [2]) | growth [3] | growth [4] | fold change of Histamine concentration [5] | fold change of Tryptamine concentration [6] | fold change of Tryptamine concentration [7] | fold change of Putrescine concentration (Escherichia coli IAI1 [8]) | fold change of Putrescine concentration [9] | fold change of Cadaverine concentration (Escherichia coli IAI1 [10]) | fold change of Cadaverine concentration [11] | fold change of 2-Phenylethylamine concentration [12] |
| --- | --- | --- | --- | --- | --- | --- | --- | --- | --- | --- | --- | --- |
| O=C1NCCN1c1ncc([N+](=O)[O-])s1 [Niridazole] (20 µM) | 0.0129 | 1.09 | 0.756 | 0.0406 | 1.11 (inactive) | 0.0363 (active) | 0.0455 (active) | 1.44 (inactive) | 1.03 (inactive) | 1.97 (active) | 1.02 (inactive) | 0.0533 (active) |
| Cc1oncc1C(=O)Nc1ccc(C(F)(F)F)cc1 [Leflunomide] (20 µM) | 1.13 | 0.978 | 1.03 | 0.971 | 1.06 (inactive) | 0.995 (inactive) | 0.998 (inactive) | 1.01 (inactive) | 1.01 (inactive) | 1.08 (inactive) | 1 (inactive) | 1.01 (inactive) |
| N[C@@H](Cc1c[nH]c2ccccc12)C(=O)O [L-Tryptophan] (20 µM) | 1.02 | 0.993 | 0.989 | 1.19 | 1.02 (inactive) | 1.04 (inactive) | 1.05 (inactive) | 0.985 (inactive) | 0.995 (inactive) | 1.03 (inactive) | 0.993 (inactive) | 1.08 (inactive) |
| COc1cc2c(cc1OC)CC(=O)N(CCCN(C)C[C@H]1Cc3cc(OC)c(OC)cc31)CC2 [Ivabradine hydrochloride] (20 µM) | 1.05 | 0.995 | 0.986 | 0.903 | 1.02 (inactive) | 1.01 (inactive) | 1.1 (inactive) | 0.924 (inactive) | 0.937 (inactive) | 0.895 (inactive) | 1.01 (inactive) | 1.1 (inactive) |
| CC(CNC1CCCCC1)OC(=O)c1ccccc1 (stereo not given) [Hexylcaine hydrochloride] (20 µM) | 1 | 0.961 | 1.01 | 1.02 | 1.02 (inactive) | 1.03 (inactive) | 1.01 (inactive) | 1 (inactive) | 0.988 (inactive) | 0.994 (inactive) | 0.984 (inactive) | 1.01 (inactive) |
| Cc1ccc(N(CC2=NCCN2)c2cccc(O)c2)cc1 [Phentolamine hydrochloride] (20 µM) | 1.07 | 1 | 0.871 | 0.765 | 0.97 (inactive) | 1.03 (inactive) | 1 (inactive) | 1.05 (inactive) | 0.981 (inactive) | 0.652 (active) | 0.993 (inactive) | 1.01 (inactive) |
| CCCCc1oc2ccc(NS(C)(=O)=O)cc2c1C(=O)c1ccc(OCCCN(CCCC)CCCC)cc1 [Dronedarone hydrochloride] (20 µM) | 0.948 | 1.09 | 1.02 | 0.895 | 0.99 (inactive) | 0.925 (inactive) | 0.8 (inactive) | 1.16 (inactive) | 1 (inactive) | 0.996 (inactive) | 1.01 (inactive) | 0.957 (inactive) |
| Clc1ccc(COC(Cn2ccnc2)c2ccc(Cl)cc2Cl)c(Cl)c1 (stereo not given) [Miconazole] (20 µM) | 1.25 | 1.18 | 1.01 | 0.232 | 0.926 (inactive) | 0.725 (active) | 0.257 (active) | 1.2 (inactive) | 0.99 (inactive) | 0.974 (inactive) | 1.01 (inactive) | 0.277 (active) |
| Cc1c(NC(=O)c2cccnc2)c(=O)n(-c2ccccc2)n1C [Nifenazone] (20 µM) | 0.595 | 0.988 | 1.03 | 0.857 | 0.926 (inactive) | 0.135 (active) | 1.02 (inactive) | 0.723 (active) | 0.978 (inactive) | 0.865 (inactive) | 1 (inactive) | 1.03 (inactive) |
| NS(=O)(=O)c1cc(C2(O)NC(=O)c3ccccc32)ccc1Cl (stereo not given) [Chlorthalidone] (20 µM) | 0.955 | 0.977 | 1 | 1.17 | 1.09 (inactive) | 1 (inactive) | 1.03 (inactive) | 0.992 (inactive) | 1.03 (inactive) | 0.973 (inactive) | 0.983 (inactive) | 1.04 (inactive) |
| CC(=O)OCC(=O)[C@@]1(O)CC[C@H]2[C@@H]3CCC4=CC(=O)C=C[C@]4(C)[C@@]3(Cl)[C@@H](Cl)C[C@@]21C [Dichlorisone acetate] (20 µM) | 1.03 | 1.01 | 1 | 0.886 | 0.984 (inactive) | 1.01 (inactive) | 1.01 (inactive) | 1.05 (inactive) | 1.01 (inactive) | 1.04 (inactive) | 1 (inactive) | 0.997 (inactive) |
| CN1CCCN(C(c2ccccc2)c2ccc(Cl)cc2)CC1 (stereo not given) [Homochlorcyclizine dihydrochloride] (20 µM) | 1.12 | 0.99 | 1 | 0.861 | 0.994 (inactive) | 0.989 (inactive) | 0.918 (inactive) | 1.03 (inactive) | 1.01 (inactive) | 0.885 (inactive) | 1.01 (inactive) | 0.983 (inactive) |
| CN(C)CCc1c[nH]c2ccc(C[C@H]3COC(=O)N3)cc12 [Zolmitriptan] (20 µM) | 1.04 | 1.06 | 1.01 | 0.975 | 1.01 (inactive) | 1.04 (inactive) | 1.04 (inactive) | 1.01 (inactive) | 1.01 (inactive) | 1.01 (inactive) | 0.993 (inactive) | 1.06 (inactive) |
| CC(=O)Oc1ccc(C(=C2CCCCC2)c2ccc(OC(C)=O)cc2)cc1 [Cyclofenil] (20 µM) | 0.924 | 1.04 | 1.03 | 0.991 | 0.983 (inactive) | 0.873 (inactive) | 0.953 (inactive) | 1.05 (inactive) | 0.997 (inactive) | 0.997 (inactive) | 1 (inactive) | 0.942 (inactive) |
| OC[C@H]1O[C@H](O[C@]2(CCl)O[C@H](CCl)[C@@H](O)[C@@H]2O)[C@H](O)[C@@H](O)[C@H]1Cl [Sucralose] (50 µM) | 1 | 0.927 | 1.03 | 1.36 | 0.892 (inactive) | 1.28 (active) | 1.11 (inactive) | 0.948 (inactive) | 0.943 (inactive) | 1.09 (inactive) | 1.06 (inactive) | 1.2 (inactive) |
| Cc1[nH]cnc1CN1CCc2c(c3ccccc3n2C)C1=O [Alosetron hydrochloride] (20 µM) | 1.17 | 0.97 | 1.02 | 1.13 | 0.979 (inactive) | 1.04 (inactive) | 0.996 (inactive) | 0.971 (inactive) | 1.02 (inactive) | 0.945 (inactive) | 1.01 (inactive) | 0.975 (inactive) |
| CC(C)NC[C@@H](O)COc1ccc(CC(N)=O)cc1 [(R,+) Atenolol] (20 µM) | 1.19 | 1.01 | 1.12 | 1.16 | 0.951 (inactive) | 1.05 (inactive) | 1.06 (inactive) | 1.19 (inactive) | 1.02 (inactive) | 0.921 (inactive) | 1.04 (inactive) | 1.08 (inactive) |
| C#CCN(C)Cc1ccccc1 [Pargyline hydrochloride] (20 µM) | 0.983 | 0.989 | 1.03 | 0.999 | 0.983 (inactive) | 1.01 (inactive) | 1.01 (inactive) | 0.99 (inactive) | 1.01 (inactive) | 1 (inactive) | 1.01 (inactive) | 0.995 (inactive) |
| CN(N=O)C(=O)N[C@H]1C(O)O[C@H](CO)[C@@H](O)[C@@H]1O (mixture of isomers) [Streptozotocin] (20 µM) | 1.04 | 1.19 | 1 | 0.279 | 0.835 (inactive) | 0.798 (inactive) | 0.312 (active) | 1.04 (inactive) | 0.962 (inactive) | 1.31 (active) | 0.993 (inactive) | 0.376 (inactive) |
| CNCCCC12CCC(c3ccccc31)c1ccccc12 [Maprotiline hydrochloride] (20 µM) | 1.03 | 1.01 | 0.999 | 1.09 | 0.982 (inactive) | 0.973 (inactive) | 0.913 (inactive) | 1.02 (inactive) | 1.01 (inactive) | 1.03 (inactive) | 1.01 (inactive) | 0.884 (inactive) |
| COC(=O)Nc1nc2cc(C(=O)c3ccc(F)cc3)ccc2[nH]1 [Flubendazol] (20 µM) | 0.949 | 1.04 | 1.12 | 1.04 | 0.979 (inactive) | 1 (inactive) | 0.934 (inactive) | 0.943 (inactive) | 1.02 (inactive) | 0.956 (inactive) | 1.01 (inactive) | 0.919 (inactive) |
| COc1ccc(C(=O)c2ccccc2)c(O)c1 [Oxybenzone] (20 µM) | 0.901 | 0.808 | 0.963 | 0.984 | 0.962 (inactive) | 0.954 (inactive) | 1.03 (inactive) | 0.823 (inactive) | 1 (inactive) | 1.07 (inactive) | 1 (inactive) | 0.979 (inactive) |
| C[C@@H](O)[C@H]1C(=O)N2C(C(=O)O)=C(S[C@@H]3CN[C@H](CNS(N)(=O)=O)C3)[C@H](C)[C@H]12 [Doripenem monohydrate] (20 µM) | 0 | 0.00243 | 0.281 | 0.0314 | 0.193 (active) | 0.0168 (active) | 0.0858 (active) | 0.954 (inactive) | 0.467 (active) | 2.1 (active) | 1.08 (inactive) | 0.0567 (active) |
| CC(C)=CCC1C(=O)N(c2ccccc2)N(c2ccccc2)C1=O [Feprazone] (20 µM) | 1.07 | 0.999 | 1.01 | 1.04 | 0.971 (inactive) | 1.02 (inactive) | 1.01 (inactive) | 1.02 (inactive) | 1.02 (inactive) | 0.996 (inactive) | 1 (inactive) | 1.03 (inactive) |
| CN(C)C(=O)Nc1ccc(Cl)c(Cl)c1 (20 µM) | 1.05 | 1.02 | 0.938 | 1.08 | 1.01 (inactive) | 0.947 (inactive) | 0.962 (inactive) | 0.97 (inactive) | 0.976 (inactive) | 0.991 (inactive) | 0.99 (inactive) | 0.954 (inactive) |

Source: the supplement of paper PMC12494721
